Laboratory results reported in PubChem BioAssay (NCI).
About 83,000 compounds went through this panel and 20% of them were active in at least one assay; those are over-represented in the sample as a whole.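 In brief: 96-well plates, 48 h treatment, single concentration, percent growth endpoint.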 A number with no mark means an inactive call. Calls of active or inactive are those of the source. The calls were made as follows: active = growth percent below 10; inactive = the rest.

Each molecule was assayed on M14 melanoma (assay: NCI-60 one-dose screen, 48 h (100 = growth as untreated, 0 = no growth, -100 = all killed)). Conditions: 10 µM unless noted.

Structure (SMILES) | growth
CCOC(=O)c1c(Nc2ccccc2)nn2c(N)c(C#N)c(-c3ccccc3)nc12 | 89%
COC(=O)c1ccc(NC(=S)N2CCc3ccc([N+](=O)[O-])cc3C2)cc1O | 102%
CCCC(=O)NC(c1cccc(N(C)C)c1)c1cc(C)c2cccnc2c1O (stereo not drawn) | 49.3%
COc1cc(/C=C/C(=O)c2cc(OC)c(OC)c(OC)c2)ccc1Oc1nc(NCCO)nc(N2CCOCC2)n1 | -19.1% (active)
CS(=O)(=O)c1ccc(-n2cc(/C=C/C(=O)c3ccc(NC(=O)CO[N+](=O)[O-])cc3)c(-c3ccc(Cl)cc3)n2)cc1 | 91.6%
Cc1cc2nc3c4cc(Cl)ccc4n(CC(=O)NCCN(C)C)c3nc2cc1C | -88.7% (active)
Cc1cc2nc3c4cc(Cl)ccc4n(CC(=S)NCCN(C)C)c3nc2cc1C | -90.1% (active)
NS(=O)(=O)c1ccc(Nc2nc(SCC(=O)c3ccc(Cl)cc3)nc3ccccc23)cc1 | 97%
Clc1ccc2oc3c(NCCCN4CCOCC4)c4ccccc4nc3c2c1 | 31.8%
Cc1ccc(/C=C/c2nn3c(-c4ccco4)nnc3s2)cc1C | 108%
N=C1CC(=O)NN1C(=O)CSc1nc2sc3c(c2c(=O)n1-c1ccc(Cl)cc1)CCCC3 | 99.3%
O=C(NNc1nc2cc(F)ccc2n2c(CN3CC4(COC4)C3)ccc12)c1cnccn1 | -26.4% (active)
COc1cc2nc(-c3ccc(C)cc3)cc(OCCCNCC3CCCO3)c2cc1OC (stereo not drawn) | 14.3%
CS(=O)(=O)c1ccc(-c2nc3ccccn3c2C=Nc2ccc(Cl)cc2)cc1 | 43.8%
C#Cc1nc(C2=C(C)C(=O)/C(=N/OC(C)=O)C2)cs1 | 85.2%
CSCCC(C(=O)O)N1C(=O)/C(=C/c2ccc(O)c(O)c2)SC1=S (stereo not drawn) | 101%
CC(=NNc1ncnc2ccccc12)c1ccc(S(C)(=O)=O)cc1 | 92.5%
Nc1c(C(=O)c2ccc(Br)cc2)oc2nc(-c3cnccn3)cc(-c3cccs3)c12 | 98.9%
COc1cc(-c2nc3ccc(-c4nnc(SCC(=O)Nc5ccc(C(C)=O)cc5)o4)cc3[nH]2)cc(OC)c1OC | 105%
N#Cc1nc(-c2ccccc2)oc1S(N)(=O)=O | 40.7%

Structure (SMILES) | growth
O=C(CN1C(=O)/C(=C/c2ccccc2)SC1=S)N1CCOCC1 | 88.5%
Nc1ncc(-c2ccc3ncnc(N4CCc5cc(F)c(Cl)cc54)c3c2)cc1CO | -3.69% (active)
Cc1ccc(C(=O)Nc2cccc(C(F)(F)F)c2)cc1Nc1nc(-c2cnccn2)nc2c1cnn2C | 15.7%
Clc1ccc2c(NCCCn3ccnc3)c3oc4ccc(Cl)cc4c3nc2c1 | 105%
CN(C)CCCNc1c2ccc(Cl)cc2nc2c1oc1ccc(Cl)cc12 | -75.6% (active)
O=C(N/N=C/c1ccc[nH]1)c1[nH]c2ccc(Br)cc2c1-c1ccccc1 | 13.2%
C#Cc1nc(C2=C(C)/C(=N/OCc3ccccc3)CC2)cs1 | 75.4%
N#Cc1ccc(C(=O)CSc2nc(Nc3ccc(S(N)(=O)=O)cc3)c3ccccc3n2)cc1 | 103%
C=CCn1c(SCC(=O)c2ccccc2)nnc1-c1c[nH]c2ccccc12 | 97.7%
Cc1cc(=O)oc2cc(OCCCOc3ccc(/C=C/C(=O)Nc4ccc(Cl)cc4)cc3)ccc12 | 74.2%
O=C(c1ccc(Cl)cc1)C1[C@H](c2ccc(Cl)cc2)[C@@H](c2ccccc2)NC12C(=O)Nc1ccc(Br)cc12 (stereo partly drawn) | 27.2%
C[C@@H](Nc1c(C#N)cnc2ccc(-c3cnc(N)nc3)cc12)c1ccccc1 | 21.3%
CCN1C(=S)N(CC)C2C1NN=C1SC(c3ccccc3)=CC(=O)N12 (stereo not drawn) | 106%
CC(C)(O)c1cncc(-c2ccc3ncnc(N4CCc5cc(F)c(Cl)cc54)c3c2)c1 | 32.2%
CC(C)(C)Nc1nc2c(OCCc3ccccc3)cccn2c1-c1ccccc1Cl | 0.193% (active)
COc1ccc(/C=N/NC(=O)c2[nH]c3ccc(Br)cc3c2-c2ccccc2)s1 | 6.17% (active)
OC1CCN(CCCOc2c3ccccc3nc3c2oc2ccc(Cl)cc23)CC1 | -4.12% (active)
Cc1sc2c(c1C)c(=O)nc1c(-c3nc(-c4ccc(F)cc4)no3)n[nH]n12 | 107%
CC(C)(C)Nc1nc2c(OCCc3ccccc3)cccn2c1-c1cccc(F)c1 | -3.59% (active)

Each molecule was assayed on HCT-15 colon in the same assay as above. Conditions: 10 µM unless noted.

Structure (SMILES) | growth
CCOC(=O)c1c(Nc2ccccc2)nn2c(N)c(C#N)c(-c3ccccc3)nc12 | 52.4%
COC(=O)c1ccc(NC(=S)N2CCc3ccc([N+](=O)[O-])cc3C2)cc1O | 99.7%
CCCC(=O)NC(c1cccc(N(C)C)c1)c1cc(C)c2cccnc2c1O (stereo not drawn) | 24.9%
COc1cc(/C=C/C(=O)c2cc(OC)c(OC)c(OC)c2)ccc1Oc1nc(NCCO)nc(N2CCOCC2)n1 | -9.13% (active)
CS(=O)(=O)c1ccc(-n2cc(/C=C/C(=O)c3ccc(NC(=O)CO[N+](=O)[O-])cc3)c(-c3ccc(Cl)cc3)n2)cc1 | 96.2%
Cc1cc2nc3c4cc(Cl)ccc4n(CC(=O)NCCN(C)C)c3nc2cc1C | -7.4% (active)
Cc1cc2nc3c4cc(Cl)ccc4n(CC(=S)NCCN(C)C)c3nc2cc1C | -76.3% (active)
NS(=O)(=O)c1ccc(Nc2nc(SCC(=O)c3ccc(Cl)cc3)nc3ccccc23)cc1 | 86.6%
Clc1ccc2oc3c(NCCCN4CCOCC4)c4ccccc4nc3c2c1 | 3.77% (active)
Cc1ccc(/C=C/c2nn3c(-c4ccco4)nnc3s2)cc1C | 96%
N=C1CC(=O)NN1C(=O)CSc1nc2sc3c(c2c(=O)n1-c1ccc(Cl)cc1)CCCC3 | 106%
O=C(NNc1nc2cc(F)ccc2n2c(CN3CC4(COC4)C3)ccc12)c1cnccn1 | 33.1%
COc1cc2nc(-c3ccc(C)cc3)cc(OCCCNCC3CCCO3)c2cc1OC (stereo not drawn) | 38%
CS(=O)(=O)c1ccc(-c2nc3ccccn3c2C=Nc2ccc(Cl)cc2)cc1 | 34.3%
C#Cc1nc(C2=C(C)C(=O)/C(=N/OC(C)=O)C2)cs1 | 88.1%
CSCCC(C(=O)O)N1C(=O)/C(=C/c2ccc(O)c(O)c2)SC1=S (stereo not drawn) | 100%
CC(=NNc1ncnc2ccccc12)c1ccc(S(C)(=O)=O)cc1 | 96.5%
Nc1c(C(=O)c2ccc(Br)cc2)oc2nc(-c3cnccn3)cc(-c3cccs3)c12 | 97.7%
COc1cc(-c2nc3ccc(-c4nnc(SCC(=O)Nc5ccc(C(C)=O)cc5)o4)cc3[nH]2)cc(OC)c1OC | 103%
N#Cc1nc(-c2ccccc2)oc1S(N)(=O)=O | 27.1%

Structure (SMILES) | growth
O=C(CN1C(=O)/C(=C/c2ccccc2)SC1=S)N1CCOCC1 | 88.2%
Nc1ncc(-c2ccc3ncnc(N4CCc5cc(F)c(Cl)cc54)c3c2)cc1CO | 5.51% (active)
Cc1ccc(C(=O)Nc2cccc(C(F)(F)F)c2)cc1Nc1nc(-c2cnccn2)nc2c1cnn2C | 81.3%
Clc1ccc2c(NCCCn3ccnc3)c3oc4ccc(Cl)cc4c3nc2c1 | 51.9%
CN(C)CCCNc1c2ccc(Cl)cc2nc2c1oc1ccc(Cl)cc12 | -42.4% (active)
O=C(N/N=C/c1ccc[nH]1)c1[nH]c2ccc(Br)cc2c1-c1ccccc1 | 9.42% (active)
C#Cc1nc(C2=C(C)/C(=N/OCc3ccccc3)CC2)cs1 | 53.4%
N#Cc1ccc(C(=O)CSc2nc(Nc3ccc(S(N)(=O)=O)cc3)c3ccccc3n2)cc1 | 100%
C=CCn1c(SCC(=O)c2ccccc2)nnc1-c1c[nH]c2ccccc12 | 96%
Cc1cc(=O)oc2cc(OCCCOc3ccc(/C=C/C(=O)Nc4ccc(Cl)cc4)cc3)ccc12 | 60.4%
O=C(c1ccc(Cl)cc1)C1[C@H](c2ccc(Cl)cc2)[C@@H](c2ccccc2)NC12C(=O)Nc1ccc(Br)cc12 (stereo partly drawn) | 24.6%
C[C@@H](Nc1c(C#N)cnc2ccc(-c3cnc(N)nc3)cc12)c1ccccc1 | 9.79% (active)
CCN1C(=S)N(CC)C2C1NN=C1SC(c3ccccc3)=CC(=O)N12 (stereo not drawn) | 78.2%
CC(C)(O)c1cncc(-c2ccc3ncnc(N4CCc5cc(F)c(Cl)cc54)c3c2)c1 | 14.1%
CC(C)(C)Nc1nc2c(OCCc3ccccc3)cccn2c1-c1ccccc1Cl | -72.1% (active)
COc1ccc(/C=N/NC(=O)c2[nH]c3ccc(Br)cc3c2-c2ccccc2)s1 | 12%
OC1CCN(CCCOc2c3ccccc3nc3c2oc2ccc(Cl)cc23)CC1 | 10.1%
Cc1sc2c(c1C)c(=O)nc1c(-c3nc(-c4ccc(F)cc4)no3)n[nH]n12 | 92.5%
CC(C)(C)Nc1nc2c(OCCc3ccccc3)cccn2c1-c1cccc(F)c1 | -60.2% (active)
